# From PubChem BioAssay AID1942 (Johns Hopkins Ion Channel Center, 2009)
# The campaign covered roughly 2,400 compounds. About 580 (24%) were called active. Not all results are given here. Unmarked numbers belong to inactive results.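 How the source made its calls: active means activity change at or above the mean plus 3 SD of buffer wells without dofetilide, per plate; inactive means the rest.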
# Target: Potassium voltage-gated channel subfamily KQT member 2 (Rattus norvegicus) (UniProt O88943)
# Test: rat KCNQ2 channel activation by compounds alone, confirmation, counter-screen for hERG block protector project, cell-based, CHO, FluxOR thallium flux (AID 1942);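 further: normalized value minus buffer-control mean plus three SD of buffer wells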
# Conditions: CHO-KCNQ2 cells, FluxOR thallium flux fluorescence; at 10 µM; active compounds read high
# Potassium voltage-gated channel subfamily KQT member 2 (Rattus norvegicus), sequence (O88943 whole entry, looked up): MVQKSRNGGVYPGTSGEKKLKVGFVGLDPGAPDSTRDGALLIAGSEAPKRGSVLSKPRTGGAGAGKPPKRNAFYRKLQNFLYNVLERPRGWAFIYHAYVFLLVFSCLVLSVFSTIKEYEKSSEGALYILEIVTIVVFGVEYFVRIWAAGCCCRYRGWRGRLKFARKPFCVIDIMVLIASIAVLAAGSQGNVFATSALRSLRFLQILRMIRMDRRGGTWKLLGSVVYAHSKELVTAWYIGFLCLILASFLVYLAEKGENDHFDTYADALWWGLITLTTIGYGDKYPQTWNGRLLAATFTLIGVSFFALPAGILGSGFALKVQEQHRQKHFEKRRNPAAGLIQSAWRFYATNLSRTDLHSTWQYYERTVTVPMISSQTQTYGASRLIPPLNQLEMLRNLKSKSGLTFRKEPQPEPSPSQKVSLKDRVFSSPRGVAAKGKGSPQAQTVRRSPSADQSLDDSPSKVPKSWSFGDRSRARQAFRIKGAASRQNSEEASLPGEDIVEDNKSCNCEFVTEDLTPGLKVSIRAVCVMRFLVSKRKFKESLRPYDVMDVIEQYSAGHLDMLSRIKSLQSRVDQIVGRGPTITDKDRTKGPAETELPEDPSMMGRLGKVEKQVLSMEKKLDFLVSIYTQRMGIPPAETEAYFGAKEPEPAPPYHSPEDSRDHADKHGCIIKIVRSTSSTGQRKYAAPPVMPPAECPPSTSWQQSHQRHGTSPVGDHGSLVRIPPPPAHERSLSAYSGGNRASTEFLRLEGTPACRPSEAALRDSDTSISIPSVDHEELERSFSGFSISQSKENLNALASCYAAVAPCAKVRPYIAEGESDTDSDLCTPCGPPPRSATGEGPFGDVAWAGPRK
row,Structure (SMILES),"activity change, less the hit threshold"
1,C/C(=N/NC(=O)c1cc2ccccc2cc1O)c1ccco1,72.8% (active)
2,O=C1NC(=S)SC1=C1CCCCCC1,58.8% (active)
3,COc1ccc(CCNS(=O)(=O)c2csc(C(N)=O)c2)cc1OC,-18.8%
4,CC(C)Cn1c(=S)[nH]c2cc(Cl)ccc21,6.5% (active)
5,O=C(CCC1CCCC1)NNC(=O)c1cccc(Cl)c1,11.7% (active)
6,N#Cc1cc(-c2ccccc2)nnc1Oc1ccccc1,-14.7%
7,C=CCN(CC=C)C(=S)NC(=O)c1ccc(OC)cc1,10.1% (active)
8,COc1ccc(S(=O)(=O)n2nc(C)c(S(=O)(=O)N3CCOCC3)c2C)cc1OC,-19%
9,Cc1ccc(-c2nc(N)s[n+]2-c2ccccc2)cc1,11.3% (active)
10,Cc1nnc2ccc(-c3cccc(NC(=O)c4ccc(Cl)nc4)c3)nn12,-16.1%
11,O=C(NC(=S)Nc1ccccc1N1CCCC1)c1cccs1,-17.3%
12,CCOC(=O)CN1N=C(/C=C/c2ccc(OC)cc2)CCC1=O,-17.3%
13,Cc1nn(CCC(=O)NNC(=S)Nc2ccc(F)cc2)c(C)c1[N+](=O)[O-],-18.9%
14,Cc1c(C#N)c(O)[nH]c(=O)c1N=Nc1ccc(Br)cc1C(=O)O,-13.8%
15,O=C(NC1CCCC1)c1ccc(Br)o1,-20.5%
16,O=C(Nc1nnc(-c2ccccc2)o1)c1ccc(Cl)cc1,-17.9%
17,S=c1[nH]nc(-c2ccccn2)n1/N=C/c1ccc(-c2ccccc2Br)o1,-12.9%
18,CN(C(=S)NC(=O)c1ccccc1)C1CCCCC1,2% (active)
19,Cc1nn(C)c(C(=O)NC(=S)Nc2ccccc2Br)c1Cl,11.8% (active)
20,CCN(CC)C(=S)NC(=O)c1ccc(OC)c(Br)c1,-11%
21,O=C(N/N=C/c1cc(Cl)ccc1O)c1ccccc1Br,6.8% (active)
22,COc1ccccc1C(=O)NNC(=O)C(=O)Nc1ccc(C)c(Cl)c1,126% (active)
23,Cc1ccc(C(=O)CC(=O)c2cccc(F)c2)c(O)c1,-14.8%
24,CC(=O)c1c(C)c2c(n1CCN(C)C)CCCC2,-11.1%
25,O=C(NC(C(=O)c1ccccc1)n1cnccc1=O)c1ccccc1 (configuration not stated),-8.7%

row,Structure (SMILES),"activity change, less the hit threshold"
1,Cc1ccc(C(C)NC(=S)NC2CCCCC2)cc1C (configuration not stated),46.1% (active)
2,Cc1cc(NC(=O)CSc2nnc(Nc3ccccc3)s2)no1,-25.4%
3,COc1ccc(N2CCN(C(=O)c3ccc(-c4ccccc4)cc3)CC2)cc1,-20%
4,NC(=O)c1ccsc1NC(=O)CS(=O)(=O)c1ccccc1,-4.3%
5,C=CCN1C(=O)C(Cc2ccc(OCC)cc2)SC1=Nc1ccc(C(=O)O)cc1 (configuration not stated),-15.5%
6,O=C(O)C/C(=C\c1cc(Br)cs1)c1nc2ccccc2o1,-8.4%
7,C=C(C)CNC(=S)NN=C1c2ccccc2-c2ccccc21,-7.1%
8,CN(Cc1ccccc1)C1CCN(Cc2ccccc2[N+](=O)[O-])CC1,-15.5%
9,O=C(N/N=C/c1ccccn1)c1cc(-c2ccc(Br)cc2)nc2ccccc12,-26.1%
10,O=C(/C=C/Nc1ccccc1)C(F)(F)F,-19.8%
11,CCC(=O)c1cc2c(C)cc(=O)oc2c(C)c1O,-12.6%
12,O=C(NC(=S)Nc1cccc(C(F)(F)F)c1)c1csnn1,115% (active)
13,O=C(CCN1C(=O)/C(=C\C=C\c2ccccc2)SC1=S)Nc1cccc(C(=O)O)c1,-20.7%
14,CC1=NN(c2ccccc2)C(=O)/C1=C/c1ccc(-c2ccc(C)c(C(=O)O)c2)o1,-18.9%
15,Cc1ccc(NC(=O)CN2C(=O)S/C(=C\c3ccc(-c4cccc(C(=O)O)c4C)o3)C2=O)cc1,-27%
16,O=C(O)CSc1nc2ccccc2nc1Cc1ccccc1F,1.3% (active)
17,CCOc1cc(C(=O)NC)cc(OCC)c1OCC,-15.9%
18,S=c1[nH]c2cc(Cl)ccc2s1,106% (active)
19,O=c1ccc(N=Nc2ccccc2)ccc1O,87.6% (active)
20,COc1ccc(C(=O)NNC(=O)CSc2nnc(COc3ccccc3)n2C)cc1,-15.5%
21,Cc1ccccc1C(=O)NC(=S)Nc1sc2c(c1C#N)CCC(C)C2 (configuration not stated),-29%
22,NC(=O)C1CCN(C(=O)c2cc3c(s2)CCCC3)CC1,12% (active)
23,COc1cccc(N2CCN(CC(=O)NC(=O)NCc3ccco3)CC2)c1,-11.4%
24,Cc1ccc2cc(CCNC(=O)C(=O)c3c(C)[nH]c4ccccc34)c(=O)[nH]c2c1,-20.7%
25,Cc1onc(-c2ccccc2)c1C(=O)NC(=S)Nc1sc2c(c1C#N)CCCC2,-12.6%

row,Structure (SMILES),"activity change, less the hit threshold"
1,CSc1nc(=S)cc(C)[nH]1,-1.9%
2,CCCC(=O)NC(=S)Nc1nc(-c2ccc(OC)cc2)cs1,-16.3%
3,Cn1c(CNC(=O)c2ccccc2F)nnc1SCc1nc2ccccc2c(=O)[nH]1,-4.7%
4,CC1CCN(C(=S)NC(=O)c2cccs2)CC1,2.2% (active)
5,Cc1nc(-c2ccccc2)cn(O)c1=O,-1%
6,CCO/C=C1\N=C(c2ccc(F)cc2)OC1=O,-13.2%
7,NS(=O)(=O)c1ccc(NC(=O)c2ccc(S(=O)(=O)N3CCc4ccccc43)cc2)cc1,-7.3%
8,Cc1cccc(Cn2c(O)c(N=NC(=S)Nc3ccccc3F)c3ccccc32)c1,-22.3%
9,CCCCOc1ccc(-c2c(C#N)c(N)[nH]c(=S)c2C#N)cc1,-10.1%
10,Cc1cccc(NC(=S)N/N=C2/CCCCc3ccccc32)c1,-20.4%
11,Cn1c(=O)c2c(ncn2CC(=O)OCc2ccccc2)n(C)c1=O,-14.2%
12,Cc1ccc(CN2CCN(/N=C/c3ccc(O)c(O)c3)CC2)cc1,-3.7%
13,Cc1ccc(C(C)NC(=O)C2CCCC2)cc1C (configuration not stated),37.3% (active)
14,O=C(O)COc1ccc(NC(=O)c2ccc3c(c2)C(=O)N(C2CCCCC2)C3=O)cc1,-6.7%
15,Cc1nc2ccccc2n1-c1ccccc1,-4.2%
16,CCOC(=O)C1CCN(C(=O)CCS(=O)(=O)c2ccc3c(c2)CCN3C(=O)CC)CC1,-16.7%
17,Cc1cc(=O)[nH]c(N/N=C2/CCCC/C2=C\c2ccccc2)n1,-11.4%
18,Cc1ccc(C(C)NC(=O)c2ccc3c(c2)OCO3)cc1C (configuration not stated),27.1% (active)
19,O=C1CC(c2ccccc2)c2cccc(F)c21 (configuration not stated),-11.3%
20,O=C(N/N=C\c1coc2ccccc2c1=O)c1ccco1,-15.7%
21,O=C(CCNC(=O)C1CCN(S(=O)(=O)c2ccc(F)cc2)CC1)NCc1ccc(Cl)cc1,-18.1%
22,CCc1ccc(NC(=S)NC(=O)c2c(-c3ccccc3Cl)noc2C)cc1,-17.1%
23,Cc1ccc(C(=O)c2ccccc2C(=O)O)c(O)c1,-21.5%
24,CCN(CC)C(=S)NC(=O)c1ccc(Cl)cc1Cl,9% (active)
25,C=CCNC(=O)c1onc(CSc2ccc(OC)cc2)c1C(=O)O,-16.5%

row,Structure (SMILES),"activity change, less the hit threshold"
1,Cc1ccc(-c2cc(-c3n[nH]c(=S)o3)c3ccccc3n2)cc1,37.2% (active)
2,CCn1nnnc1SCC(=O)N1c2ccccc2Sc2ccccc21,-16.2%
3,O=C(COC(=O)C1CCC(=O)N1)Nc1cc(Cl)ccc1Cl (configuration not stated),-16.9%
4,O=C(CC1CCCC1)Nc1ccc2c(c1)CCC2,54.5% (active)
5,Cc1nonc1CN(C)C(=O)c1ccc(OC2CCN(Cc3ccccn3)CC2)cc1,-5.7%
6,Cc1ccc(NC(=O)c2ccc(NC3=NC4CS(=O)(=O)CC4S3)cc2)cc1 (configuration not stated),-20.8%
7,CC1(C)Cc2c(ccc3ccccc23)C2=C(C(=O)N3CCCC3)C(=O)C(=O)N21,-11.1%
8,CCC1(c2ccc(Cl)cc2)NC(=S)N(c2ccc(C)cc2)N1 (configuration not stated),83.8% (active)
9,C/C(=N\Nc1nc(C)c(C)s1)c1ccc([N+](=O)[O-])cc1,17% (active)
10,CCc1ccc(C(C)NC(=O)C2CCCC2)cc1 (configuration not stated),14.8% (active)
11,Cn1ncc2c(O/N=C(\N)c3ccc(C(F)(F)F)cc3)ncnc21,-7.2%
12,Cc1ccc(NC(=S)NC(=O)c2ccc(-c3ccccc3)cc2)cc1,-11%
13,CCOc1ccc(CC(C(N)=O)C(N)=O)cc1,-21.3%
14,O=c1c2ccc(Cl)cc2nc(-c2ccc([N+](=O)[O-])cc2)n1O,26.8% (active)
15,Cc1cccc(C(=O)NC(=S)NNC(=O)COc2c(C)cccc2C)c1,-27.8%
16,Cc1ccc(NC(=O)CCc2nc3sc4c(c3c(=O)[nH]2)CCCC4)c(Br)c1,-14.8%
17,CCc1nnc(NC(=O)c2c(C)nn(-c3ccccc3)c2Cl)s1,-4.8%
18,Cc1ccsc1/C=N/NC(=O)CNC(=O)c1ccccc1,-13.4%
19,CCOc1ccc(N=Nc2ccc(O)c3ncccc23)cc1,-5.6%
20,CC1=C(C#N)C(Nc2cc(C)ccn2)(C(F)(F)F)C(=O)N1 (configuration not stated),-18.4%
21,O=C(/C=C/c1ccccc1)Nc1ccc(C(=O)N2CCCCC2)cc1,-11.4%
22,O=C(NC(=S)N1CCCC(C(F)(F)F)C1)c1ccc(F)cc1 (configuration not stated),24.6% (active)
